# Reference: PMC11006913
# Where a chain is given by its changes, count along the chain named.
# What was measured:
# Assay in all cases: PBM; 200 nM protein, PBS
# Conditions in all cases: dsDNA, one strand shown
# SIX6 [1] = target: T1, SIX6 (Homo sapiens, UniProt O95475 114-200, L167I)
# T1 sequence: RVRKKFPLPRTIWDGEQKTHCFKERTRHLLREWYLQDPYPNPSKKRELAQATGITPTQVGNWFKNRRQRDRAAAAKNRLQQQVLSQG
# SIX6 [2] = target: T2, SIX6 (Homo sapiens, UniProt O95475 114-200, L143V)
# T2 sequence: T1 sequence with L30V, I54L
# SIX6 [3] = target: T3, SIX6 (Homo sapiens, UniProt O95475 114-200, H141N)
# T3 sequence: T1 sequence with H28N, I54L
# SIX6 [4] = target: T4, SIX6 (Homo sapiens, UniProt O95475 114-200, T165P)
# T4 sequence: T1 sequence with T52P, I54L
# SIX6 [5] = target: T5, SIX6 (Homo sapiens, UniProt O95475 114-200, L167M)
# T5 sequence: T1 sequence with I54M
# SIX6 [6] = target: T6, SIX6 (Homo sapiens, UniProt O95475 114-200, L143M)
# T6 sequence: T1 sequence with L30M, I54L
# SIX6 [7] = target: T7, SIX6 (Homo sapiens, UniProt O95475 114-200, L143I)
# T7 sequence: T1 sequence with L30I, I54L
# SIX6 [8] = target: T8, SIX6 (Homo sapiens, UniProt O95475 114-200, T165G)
# T8 sequence: T1 sequence with T52G, I54L
# SIX6 [9] = target: T9, SIX6 (Homo sapiens, UniProt O95475 114-200, T139Q)
# T9 sequence: T1 sequence with T26Q, I54L
# SIX6 [10] = target: T10, SIX6 (Homo sapiens, UniProt O95475 114-200, T165A)
# T10 sequence: T1 sequence with T52A, I54L
# SIX6 [11] = target: T11, SIX6 (Homo sapiens, UniProt O95475 114-200, L167V)
# T11 sequence: T1 sequence with I54V
# SIX6 [12] = target: T12, SIX6 (Homo sapiens, UniProt O95475 114-200)
# T12 sequence: T1 sequence with I54L
# SIX6 [13] = target: T13, SIX6 (Homo sapiens, UniProt O95475 114-200, T165I)
# T13 sequence: T1 sequence with T52I, I54L
# HOXA2 [14] = target: HOXA2 (Homo sapiens, UniProt O43364 129-215, R185T)
# HOXA2 (Homo sapiens, UniProt O43364 129-215, R185T), sequence (O43364 129-215 R185T): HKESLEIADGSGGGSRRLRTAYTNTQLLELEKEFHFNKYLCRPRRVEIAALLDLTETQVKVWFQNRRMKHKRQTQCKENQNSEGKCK
# HOXA2 [15] = target: HOXA2 (Homo sapiens, UniProt O43364 129-215, R185K)
# HOXA2 (Homo sapiens, UniProt O43364 129-215, R185K), sequence (O43364 129-215 R185K): as the sequence (O43364 129-215 R185T) above, with T57K counted along it
# HOXA2 [16] = target: HOXA2 (Homo sapiens, UniProt O43364 129-215, Y150S)
# HOXA2 (Homo sapiens, UniProt O43364 129-215, Y150S), sequence (O43364 129-215 Y150S): as the sequence (O43364 129-215 R185T) above, with Y22S, T57R counted along it
# HOXA2 [17] = target: HOXA2 (Homo sapiens, UniProt O43364 129-215)
# HOXA2 (Homo sapiens, UniProt O43364 129-215), sequence (O43364 129-215): as the sequence (O43364 129-215 R185T) above, with T57R counted along it
Sequence,binding signal (SIX6 [1]),binding signal (SIX6 [2]),binding signal (SIX6 [3]),binding signal (SIX6 [4]),binding signal (SIX6 [5]),binding signal (SIX6 [6]),binding signal (SIX6 [7]),binding signal (SIX6 [8]),binding signal (SIX6 [9]),binding signal (SIX6 [10]),binding signal (SIX6 [11]),binding signal (SIX6 [12]),binding signal (SIX6 [13]),binding signal (HOXA2 [14]),binding signal (HOXA2 [15]),binding signal (HOXA2 [16]),binding signal (HOXA2 [17])
CAGGCCCG,"8.93 upbm affinity estimate (log intensity, higher = more binding, comparable within an allelic series)","8.77 upbm affinity estimate (log intensity, higher = more binding, comparable within an allelic series)","8.88 upbm affinity estimate (log intensity, higher = more binding, comparable within an allelic series)","8.76 upbm affinity estimate (log intensity, higher = more binding, comparable within an allelic series)","8.82 upbm affinity estimate (log intensity, higher = more binding, comparable within an allelic series)","8.79 upbm affinity estimate (log intensity, higher = more binding, comparable within an allelic series)","8.85 upbm affinity estimate (log intensity, higher = more binding, comparable within an allelic series)","8.97 upbm affinity estimate (log intensity, higher = more binding, comparable within an allelic series)","9.09 upbm affinity estimate (log intensity, higher = more binding, comparable within an allelic series)","8.92 upbm affinity estimate (log intensity, higher = more binding, comparable within an allelic series)","8.87 upbm affinity estimate (log intensity, higher = more binding, comparable within an allelic series)","8.81 upbm affinity estimate (log intensity, higher = more binding, comparable within an allelic series)","8.93 upbm affinity estimate (log intensity, higher = more binding, comparable within an allelic series)",–,–,–,–
GTCCGGAC,"9.13 upbm affinity estimate (log intensity, higher = more binding, comparable within an allelic series)","8.97 upbm affinity estimate (log intensity, higher = more binding, comparable within an allelic series)","8.97 upbm affinity estimate (log intensity, higher = more binding, comparable within an allelic series)","9.02 upbm affinity estimate (log intensity, higher = more binding, comparable within an allelic series)","9.09 upbm affinity estimate (log intensity, higher = more binding, comparable within an allelic series)","9.15 upbm affinity estimate (log intensity, higher = more binding, comparable within an allelic series)","9.08 upbm affinity estimate (log intensity, higher = more binding, comparable within an allelic series)","9.27 upbm affinity estimate (log intensity, higher = more binding, comparable within an allelic series)","9.2 upbm affinity estimate (log intensity, higher = more binding, comparable within an allelic series)","9.14 upbm affinity estimate (log intensity, higher = more binding, comparable within an allelic series)","9.17 upbm affinity estimate (log intensity, higher = more binding, comparable within an allelic series)","9.13 upbm affinity estimate (log intensity, higher = more binding, comparable within an allelic series)","9.13 upbm affinity estimate (log intensity, higher = more binding, comparable within an allelic series)","7.42 upbm affinity estimate (log intensity, higher = more binding, comparable within an allelic series)","10.6 upbm affinity estimate (log intensity, higher = more binding, comparable within an allelic series)","10.6 upbm affinity estimate (log intensity, higher = more binding, comparable within an allelic series)","7.3 upbm affinity estimate (log intensity, higher = more binding, comparable within an allelic series)"
CGCGTGGC,"9.04 upbm affinity estimate (log intensity, higher = more binding, comparable within an allelic series)","8.85 upbm affinity estimate (log intensity, higher = more binding, comparable within an allelic series)","9.07 upbm affinity estimate (log intensity, higher = more binding, comparable within an allelic series)","8.86 upbm affinity estimate (log intensity, higher = more binding, comparable within an allelic series)","8.92 upbm affinity estimate (log intensity, higher = more binding, comparable within an allelic series)","8.96 upbm affinity estimate (log intensity, higher = more binding, comparable within an allelic series)","8.93 upbm affinity estimate (log intensity, higher = more binding, comparable within an allelic series)","9 upbm affinity estimate (log intensity, higher = more binding, comparable within an allelic series)","9.1 upbm affinity estimate (log intensity, higher = more binding, comparable within an allelic series)","8.98 upbm affinity estimate (log intensity, higher = more binding, comparable within an allelic series)","8.96 upbm affinity estimate (log intensity, higher = more binding, comparable within an allelic series)","8.97 upbm affinity estimate (log intensity, higher = more binding, comparable within an allelic series)","9.02 upbm affinity estimate (log intensity, higher = more binding, comparable within an allelic series)","7.16 upbm affinity estimate (log intensity, higher = more binding, comparable within an allelic series)","10.4 upbm affinity estimate (log intensity, higher = more binding, comparable within an allelic series)","10.3 upbm affinity estimate (log intensity, higher = more binding, comparable within an allelic series)","7.31 upbm affinity estimate (log intensity, higher = more binding, comparable within an allelic series)"
GGGTATCA,"11.7 upbm affinity estimate (log intensity, higher = more binding, comparable within an allelic series)","10.5 upbm affinity estimate (log intensity, higher = more binding, comparable within an allelic series)","11.7 upbm affinity estimate (log intensity, higher = more binding, comparable within an allelic series)","9.44 upbm affinity estimate (log intensity, higher = more binding, comparable within an allelic series)","11 upbm affinity estimate (log intensity, higher = more binding, comparable within an allelic series)","11.4 upbm affinity estimate (log intensity, higher = more binding, comparable within an allelic series)","10.6 upbm affinity estimate (log intensity, higher = more binding, comparable within an allelic series)","11.8 upbm affinity estimate (log intensity, higher = more binding, comparable within an allelic series)","11.6 upbm affinity estimate (log intensity, higher = more binding, comparable within an allelic series)","11.6 upbm affinity estimate (log intensity, higher = more binding, comparable within an allelic series)","11.6 upbm affinity estimate (log intensity, higher = more binding, comparable within an allelic series)","11.4 upbm affinity estimate (log intensity, higher = more binding, comparable within an allelic series)","11.5 upbm affinity estimate (log intensity, higher = more binding, comparable within an allelic series)",–,–,–,–
CGCAGCGC,"9.07 upbm affinity estimate (log intensity, higher = more binding, comparable within an allelic series)","8.94 upbm affinity estimate (log intensity, higher = more binding, comparable within an allelic series)","9.04 upbm affinity estimate (log intensity, higher = more binding, comparable within an allelic series)","8.96 upbm affinity estimate (log intensity, higher = more binding, comparable within an allelic series)","9.06 upbm affinity estimate (log intensity, higher = more binding, comparable within an allelic series)","9.12 upbm affinity estimate (log intensity, higher = more binding, comparable within an allelic series)","9.01 upbm affinity estimate (log intensity, higher = more binding, comparable within an allelic series)","8.94 upbm affinity estimate (log intensity, higher = more binding, comparable within an allelic series)","8.99 upbm affinity estimate (log intensity, higher = more binding, comparable within an allelic series)","8.97 upbm affinity estimate (log intensity, higher = more binding, comparable within an allelic series)","9.06 upbm affinity estimate (log intensity, higher = more binding, comparable within an allelic series)","8.95 upbm affinity estimate (log intensity, higher = more binding, comparable within an allelic series)","9.02 upbm affinity estimate (log intensity, higher = more binding, comparable within an allelic series)",–,–,–,–
